Source: PubChem (Broad Institute)
Hits are enriched below; roughly 3.4% of the tested compounds scored in any of these assays.
rRNA inh HTS: reduced GFP signal of wild-type E. coli, primary screen, bacterial rRNA inhibitor project, GFP/RFP fluorescence, OD600, single point; E. coli WT GFP vs humanized-ribosome RFP mutants, 24 h; stronger effect = lower value; DMSO median 0, no signal -100; GFP signal change (wild-type ribosome), % (no concentration beside the values); 1.6% of 350,000 active;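 active means significant combined selectivity score with lowered wild-type GFP, culture density cut under 30%, mutant RFP and density less affected; inactive means any of these conditions unmet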
PAX8 reporter: inhibitors of PAX8-driven TPO luciferase reporter, primary screen, RMG-I cells, single concentration; SteadyGlo, 24 h; inhibition, % at 12.6 µM; 1.2% of 360,000 active;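 active means mean replicate inhibition at least 60% with every replicate also reaching 60%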;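 further: luciferase light reporting Pax8 driven TPO promoter activity; plate controls were median of neutral control wells for no effect and mitoxantrone controls for full effect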
EWS-Fli block: EWS/Fli-driven NR0B1 reporter inhibitors, primary screen, A673 cells, NR0B1 luciferase, luminescence, MLPCN library; inhibition, % at 12.6 µM; viability-normalised; 0.67% of 350,000 active;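 active means mean inhibition of at least 50% after viability correction, with every replicate also passing that limit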;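 further: firefly luciferase signal divided by Alamar Blue viability fluorescence both relative to DMSO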
SIRT5 inh: SIRT5 desuccinylase inhibitors, primary screen, biochemical, fluorescence imaging, single point, set 5. inhibition, % at 15 µM. NAD-dependent protein deacylase sirtuin-5, mitochondrial (Homo sapiens), Q9NXA8. 1.1% of 330,000 active. Purified SirT5, succinyl-peptide AMC, trypsin-coupled fluorescence. AID 652115, 2013; in the data active means inhibition above about 15%
Target sequence (Q9NXA8 whole entry, looked up): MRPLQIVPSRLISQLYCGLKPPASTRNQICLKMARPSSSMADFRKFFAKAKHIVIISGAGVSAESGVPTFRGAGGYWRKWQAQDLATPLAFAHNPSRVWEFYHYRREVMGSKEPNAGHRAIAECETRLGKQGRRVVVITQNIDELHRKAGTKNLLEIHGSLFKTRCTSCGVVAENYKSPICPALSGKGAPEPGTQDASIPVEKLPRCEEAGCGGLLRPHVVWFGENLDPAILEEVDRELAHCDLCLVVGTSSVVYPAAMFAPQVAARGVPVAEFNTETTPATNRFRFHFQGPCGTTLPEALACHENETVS
PGC1a acetyl inh: inhibitors of PGC1a acetylation signal, primary screen, cell-based, U2OS, AlphaScreen, inhibitor mode | inhibition, % at 15.6 µM | AlphaScreen anti-acetyl-lysine; with virally co-expressed GCN5 acetyltransferase | AID 651687, 2012 | 0.17% of 350,000 active;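 active means every replicate shows inhibition of at least 40%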;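 further: 0% = neutral control wells and 100% = positive control wells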
LGR2 inh: inhibitors of bursicon-induced LGR2 CRE-luciferase signal, primary screen, cell-based, HEK293, CRE-luciferase reporter, bursicon stimulation. Drosophila bursicon receptor LGR2 (rickets). bursicon-stimulated, 4 h. inhibition, % at 9.99 µM. 0.35% of 380,000 active. AID 720647, 2013;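 active means drop in luminescence signal, shown as inhibition above about 50% in the replicate tests, limit read from the data, passing the limit was not always enough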;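 further: agonist challenge used bursicon conditioned medium at about half maximal strength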
Active calls of the source: *; ? = inconclusive; nt = no result shown.

SMILES	rRNA inh HTS	PAX8 reporter	EWS-Fli block	SIRT5 inh	PGC1a acetyl inh	LGR2 inh
C[C@H](CO)N1C[C@H](C)[C@@H](CN(C)S(=O)(=O)c2ccc(Cl)cc2)OCCCC[C@H](C)Oc2ccc(NS(=O)(=O)c3ccccc3)cc2C1=O	-4.4	75.9*	6.8	3.5	-9.5	0.8
COc1ccc(CN2C[C@H](C)[C@@H](OC)CN(C)C(=O)c3ccc(NC(=O)c4nc5ccccc5s4)cc3OC[C@@H]2C)cc1	nt	74.4*	15.3	102.2*	-11.7	24.8
CCNC(=O)[C@H]1[C@H](CO)[C@H]2Cn3c(ccc(-c4ccc(OC)cc4)c3=O)[C@@H]1N2CC	-0.6	-2.4	0.8	-37.4	nt	10.3
C[C@H](CO)N1C[C@H](C)[C@@H](CN(C)Cc2ccc(Cl)c(Cl)c2)OCCCC[C@H](C)Oc2ccc(NS(=O)(=O)c3ccccc3)cc2C1=O	0.1	83.6*	14.1	13.8	8.1	30.3
CCSc1nnc(NC(=O)Cc2ccc(OC)cc2)s1	nt	-20.0	nt	19.8*	-0.8	-33.5
c1nc(N2CCOCC2)c2c3c(sc2n1)CCCC3	-21.4	nt	nt	35.8*	5.8	-26.6
C[C@H]1CN([C@@H](C)CO)C(=O)Cc2cc(NC(=O)Nc3ccc4c(c3)OCO4)ccc2O[C@@H]1CN(C)S(C)(=O)=O	4.5	-9.9	nt	nt	-3.5	3.2
CCC(=O)N1C[C@H]2[C@@H](c3ccccc31)[C@H](CO)N2Cc1ccccc1Cl	-10.0	18.1	-1.4	0.9	-3.9	0.8
Cc1noc(C)c1S(=O)(=O)Nc1cccc2c1O[C@H](CN(C)Cc1ccc(C(=O)Nc3ccccc3N)cc1)[C@H](C)CN([C@H](C)CO)C2=O	0.6	5.8	-3.5	nt	-7.5	-5.4
COc1ccc(NC(=O)Nc2cccc3c2O[C@@H](CN(C)S(=O)(=O)c2ccc(Cl)cc2)[C@@H](C)CN([C@H](C)CO)C3=O)cc1	nt	9.0	-19.5	0.3	-1.4	nt
CCCCNC(=S)NNC(=O)c1c(Cl)c(C)nn1C	-1.8	-19.6	70.7*	-2.8	nt	6.5
O=C(Nc1ccccc1)C1=C[C@H](c2ccccc2)C[C@H](OCCCCO)O1	5.2	-130.5	-109.4	-1.2	-15.6	-54.7
C[C@@H]1CN([C@@H](C)CO)C(=O)Cc2cc(NS(=O)(=O)c3ccc(Cl)cc3)ccc2O[C@@H]1CN(C)Cc1ccc(Cl)c(Cl)c1	-0.3	14.2	3.1	-5.5	-6.2	8.9
N#C/C(=C\c1ccc2c(c1)OCCO2)C(=O)NC1CCCCC1	-0.5	100.1*	-84.8	-2.2	nt	-30.5
C/C=C/c1ccccc1[C@H]1[C@@H](CO)N(C(=O)CN2CCOCC2)[C@H]1C#N	3.7	nt	-6.5	-2.9	5.6	13.3
O=C(Nc1ccc(CN2CCOCC2)cc1)c1ccc(Cl)cc1	10.1	-52.7	-118.3	0.7	nt	-25.8
O=C(NCc1ccc2c(c1)OCO2)C(=O)NCC1OCCN1S(=O)(=O)c1ccc(Br)cc1 (centres undefined)	-13.9	32.7	nt	1.6	nt	14.4
CSc1ccc(Cl)c(C(=O)Nc2ccc(Cl)cn2)c1	6.0	3.8	43.3	-2.7	7.0	-52.7
COc1ccc2c3c([nH]c2c1)[C@H](CO)N(C(C)=O)CC31CN(C(=O)Nc2c(C)noc2C)C1	4.8	nt	5.1	nt	-2.3	-8.8
CO[C@H]1CN(C)C(=O)c2ccc(NC(=O)Nc3cc(Cl)cc(Cl)c3)cc2OC[C@@H](C)NC[C@@H]1C	-15.1	17.4	13.1	1.4*	-10.1	10.0
O=C(NCCc1ccccc1)c1ccc2c(c1)OCCCO2	1.7	109.7*	89.0*	-3.4	-8.7	101.8*
COc1ccc(S(=O)(=O)N2C[C@@H](O)COC[C@@H]3O[C@@H](CC(=O)NCc4ccc(Cl)c(Cl)c4)CC[C@H]32)cc1	-19.4	25.2	6.3	15.3*	-10.0	-3.3
Cc1ccc2c(CSc3nnc4ccccn34)cc(=O)oc2c1C	2.9	65.9*	-37.4	nt	9.5	-9.4
O=C(C[C@@H]1CC[C@H]2[C@@H](COC[C@@H](O)CN2C(=O)Nc2ccc(Cl)c(Cl)c2)O1)NCc1ccc(Cl)c(Cl)c1	-58.4	27.9	8.1	15.5*	20.1	5.1
CCC(=O)Nc1ccc2c(c1)C(=O)N(C)C[C@@H](OC)[C@@H](C)CN(CC1CCCCC1)[C@@H](C)CO2	5.1	nt	3.6	7.9	-25.5	-3.8
SMILES	rRNA inh HTS	PAX8 reporter	EWS-Fli block	SIRT5 inh	PGC1a acetyl inh	LGR2 inh
CCN(c1ccccc1)S(=O)(=O)c1cc(OC)ccc1OC	nt	nt	nt	nt	-37.2	5.0
C[C@@H]1CN([C@H](C)CO)S(=O)(=O)c2ccc(C3=CCCCC3)cc2O[C@H]1CN(C)C(=O)Nc1ccc2c(c1)OCO2	-3.7	0.0	7.0	20.4*	-7.3	2.7
C[C@@H]1CN([C@H](C)CO)C(=O)c2c(c3ccccc3n2C)-c2ccccc2CO[C@H]1CN(C)C(=O)[C@H]1CCCN1C	-0.1	4.0	1.7	nt	0.7	-2.2
C[C@@H]1CN([C@@H](C)CO)C(=O)c2cc(N(C)C)ccc2O[C@@H](C)CCCCO[C@@H]1CN(C)C(=O)Nc1ccccc1	0.3	0.8	-5.0	16.0*	-4.1	6.3
N#C/C(C(=O)N1CCCC1)=C1/N=C(N)c2ccccc21	13.6	107.9*	1.2	-3.1	nt	9.5
O=C(CSc1nc2ccccc2[nH]1)Nc1cccc(S(=O)(=O)N2CCOCC2)c1	-35.6*	21.4	8.4	-1.0	-10.7	11.3
COc1ccc(N=[N+]([O-])c2ccc(OC)cc2)cc1	-1.8	-185.2	?	-3.0	2.6	71.7*
C[C@@H]1CN([C@@H](C)CO)S(=O)(=O)c2ccc(-c3ccccc3)cc2O[C@H]1CN(C)S(=O)(=O)c1ccccc1F	-4.1	63.4*	10.4	?	1.2	16.0
CN1CCN(C(=O)C[C@H]2C[C@H]3c4cc(NC(=O)Nc5ccc(F)cc5)ccc4O[C@H]3[C@H](CO)O2)CC1	3.8	nt	-1.0	1.1	-15.7	-16.5
CO[C@@H]1CN(C)C(=O)c2cc(NC(=O)c3ccc(-c4ccccc4)cc3)ccc2OC[C@@H](C)NC[C@@H]1C	-7.5	12.5	74.9*	4.6	-16.3	12.8
CN(C)Cc1cn(CC[C@@H]2CC[C@@H](NC(=O)Nc3ccc4c(c3)OCO4)[C@@H](CO)O2)nn1	-1.4	-1.3	-0.7	2.0	6.9	1.6
OC(c1ccccc1)(c1nc(-c2cccc(C(F)(F)F)c2)cs1)C(F)(F)F (centres undefined)	-20.6	-4.3	19.9	2.6	5.1	-9.8
Cc1cccc(NC(=O)c2c([N+](=O)[O-])c(C(C)(C)C)nn2C)c1	13.2	33.5	-10.0	-1.8	nt	-3.3
COc1cc2c(cc1NC(=O)COC(=O)C(CCSC)NC(=O)c1ccccc1Cl)oc1ccccc12 (centres undefined)	1.7	62.2*	-67.2	-0.4	nt	-20.4
CC(C)CN1C(=O)[C@@]2(c3ccc([N+](=O)[O-])cc3)CC(=O)N(CC3C4CC5CC(C4)CC3C5)[C@@H]2c2ccc(CO)cc21 (some centres undefined)	nt	-5.1	-4.2	-0.4	nt	nt
C[C@H](CO)N1C[C@H](C)[C@@H](CN(C)Cc2ccccc2)Oc2cc(/C=C/c3ccccc3)ccc2S1(=O)=O	-4.3	8.2	0.8	-3.7	9.0	-31.6
CC1=NN(c2ccc([N+](=O)[O-])cc2)C(=O)/C1=C\N(C)C	4.5	-1.7	-26.2	nt	nt	-18.2
CSc1ccc(C(=O)C2CCCN(C(=O)c3ccsc3)C2)cc1 (centres undefined)	-13.3	1.3	-2.3	-0.4	6.6	15.8
